Measured values from the supplement of paper PMC4466140.

B1: unnamed (peptide)
chain: RLSRLLLSLPPESFT

Target: AgAbp1
Experiment: SPOT peptide array binding signal intensity (averaged, normalized) (arbitrary units (background-subtracted, floor 0; scale differs between SH3 domains)); higher = stronger binding of the SH3 domain to the peptide
Experimental: (§1)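 GST-tagged SH3 domains from S. cerevisiae (Sc), A. gossypii (Ag), C. albicans (Ca) and S. pombe (Sp) were incubated at 10 ug/ml overnight at 4 C on cellulose SPOT membranes carrying 292 synthetic 15-mer peptides mined from the S. cerevisiae proteome (cysteines replaced by serines). Binding was detected with anti-GST antibody, HRP secondary and chemiluminescence, quantified with Genespotter, and reported as normalized spot intensities averaged over biological replicates.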

Binder	SPOT peptide array binding signal intensity
B1	21.5

Target: AgBbc1
Experiment: as above
Experimental: as §1

Binder	SPOT peptide array binding signal intensity
B1	5.5

Target: AgBem1-D1
Experiment: as above
Experimental: as §1

Binder	SPOT peptide array binding signal intensity
B1	356

Target: AgBzz1-D1
Experiment: as above
Experimental: as §1

Binder	SPOT peptide array binding signal intensity
B1	101

Target: AgBzz1-D2
Experiment: as above
Experimental: as §1

Binder	SPOT peptide array binding signal intensity
B1	145

Target: AgCyk3
Experiment: as above
Experimental: as §1

Binder	SPOT peptide array binding signal intensity
B1	2

Target: AgFus1
Experiment: as above
Experimental: as §1

Binder	SPOT peptide array binding signal intensity
B1	878

Target: AgHof1
Experiment: as above
Experimental: as §1

Binder	SPOT peptide array binding signal intensity
B1	96.5

Target: AgHse1
Experiment: as above
Experimental: as §1

Binder	SPOT peptide array binding signal intensity
B1	1240

Target: AgLsb1
Experiment: as above
Experimental: as §1

Binder	SPOT peptide array binding signal intensity
B1	17.8

Target: AgLsb4
Experiment: as above
Experimental: as §1

Binder	SPOT peptide array binding signal intensity
B1	108

Target: AgMyo5
Experiment: as above
Experimental: as §1

Binder	SPOT peptide array binding signal intensity
B1	≤ 0

Target: AgNbp2
Experiment: as above
Experimental: as §1

Binder	SPOT peptide array binding signal intensity
B1	47.5

Target: AgRvs167
Experiment: as above
Experimental: as §1

Binder	SPOT peptide array binding signal intensity
B1	6.5

Target: AgSho1
Experiment: as above
Experimental: as §1

Binder	SPOT peptide array binding signal intensity
B1	70

Target: AgSla1-D1-D2
Experiment: as above
Experimental: as §1

Binder	SPOT peptide array binding signal intensity
B1	85

Target: AgSla1-D3
Experiment: as above
Experimental: as §1

Binder	SPOT peptide array binding signal intensity
B1	5.5

Target: CaAbp1-D1
Experiment: as above
Experimental: as §1

Binder	SPOT peptide array binding signal intensity
B1	152

Target: CaAbp1-D2
Experiment: as above
Experimental: as §1

Binder	SPOT peptide array binding signal intensity
B1	48

Target: CaBbc1
Experiment: as above
Experimental: as §1

Binder	SPOT peptide array binding signal intensity
B1	73.5

Target: CaBem1-D1
Experiment: as above
Experimental: as §1

Binder	SPOT peptide array binding signal intensity
B1	1

Target: CaBzz1-D1
Experiment: as above
Experimental: as §1

Binder	SPOT peptide array binding signal intensity
B1	46

Target: CaBzz1-D2
Experiment: as above
Experimental: as §1

Binder	SPOT peptide array binding signal intensity
B1	138

Target: CaCyk3
Experiment: as above
Experimental: as §1

Binder	SPOT peptide array binding signal intensity
B1	17

Target: CaFus1
Experiment: as above
Experimental: as §1

Binder	SPOT peptide array binding signal intensity
B1	3850

Target: CaHof1
Experiment: as above
Experimental: as §1

Binder	SPOT peptide array binding signal intensity
B1	0.5

Target: CaHse1
Experiment: as above
Experimental: as §1

Binder	SPOT peptide array binding signal intensity
B1	33.5

Target: CaLsb1
Experiment: as above
Experimental: as §1

Binder	SPOT peptide array binding signal intensity
B1	1.5

Target: CaLsb4
Experiment: as above
Experimental: as §1

Binder	SPOT peptide array binding signal intensity
B1	37.5

Target: CaMyo5
Experiment: as above
Experimental: as §1

Binder	SPOT peptide array binding signal intensity
B1	28

Target: CaNbp2
Experiment: as above
Experimental: as §1

Binder	SPOT peptide array binding signal intensity
B1	287

Target: CaRvs167
Experiment: as above
Experimental: as §1

Binder	SPOT peptide array binding signal intensity
B1	64.2

Target: CaRvs167-3
Experiment: as above
Experimental: as §1

Binder	SPOT peptide array binding signal intensity
B1	1010

Target: CaSho1
Experiment: as above
Experimental: as §1

Binder	SPOT peptide array binding signal intensity
B1	588

Target: CaSla1-D1-D2
Experiment: as above
Experimental: as §1

Binder	SPOT peptide array binding signal intensity
B1	≤ 0

Target: CaSla1-D3
Experiment: as above
Experimental: as §1

Binder	SPOT peptide array binding signal intensity
B1	45.5

Target: ScAbp1
Experiment: as above
Experimental: as §1

Binder	SPOT peptide array binding signal intensity
B1	49

Target: ScBbc1
Experiment: as above
Experimental: as §1

Binder	SPOT peptide array binding signal intensity
B1	1.25

Target: ScBem1-D1
Experiment: as above
Experimental: as §1

Binder	SPOT peptide array binding signal intensity
B1	102

Target: ScBzz1-D1
Experiment: as above
Experimental: as §1

Binder	SPOT peptide array binding signal intensity
B1	94

Target: ScBzz1-D2
Experiment: as above
Experimental: as §1

Binder	SPOT peptide array binding signal intensity
B1	118

Target: ScCyk3
Experiment: as above
Experimental: as §1

Binder	SPOT peptide array binding signal intensity
B1	89

Target: ScFus1
Experiment: as above
Experimental: as §1

Binder	SPOT peptide array binding signal intensity
B1	1180

Target: ScHof1
Experiment: as above
Experimental: as §1

Binder	SPOT peptide array binding signal intensity
B1	1

Target: ScHse1
Experiment: as above
Experimental: as §1

Binder	SPOT peptide array binding signal intensity
B1	1930

Target: ScLsb1
Experiment: as above
Experimental: as §1

Binder	SPOT peptide array binding signal intensity
B1	1.5

Target: ScLsb2
Experiment: as above
Experimental: as §1

Binder	SPOT peptide array binding signal intensity
B1	9

Target: ScLsb3
Experiment: as above
Experimental: as §1

Binder	SPOT peptide array binding signal intensity
B1	127

Target: ScLsb4
Experiment: as above
Experimental: as §1

Binder	SPOT peptide array binding signal intensity
B1	4.5

Target: ScMyo3
Experiment: as above
Experimental: as §1

Binder	SPOT peptide array binding signal intensity
B1	≤ 0

Target: ScMyo5
Experiment: as above
Experimental: as §1

Binder	SPOT peptide array binding signal intensity
B1	6

Target: ScNbp2
Experiment: as above
Experimental: as §1

Binder	SPOT peptide array binding signal intensity
B1	176

Target: ScPex13
Experiment: as above
Experimental: as §1

Binder	SPOT peptide array binding signal intensity
B1	1.75

Target: ScRvs167
Experiment: as above
Experimental: as §1

Binder	SPOT peptide array binding signal intensity
B1	20.3

Target: ScSho1
Experiment: as above
Experimental: as §1

Binder	SPOT peptide array binding signal intensity
B1	1770

Target: ScSla1-D1-D2
Experiment: as above
Experimental: as §1

Binder	SPOT peptide array binding signal intensity
B1	≤ 0

Target: ScSla1-D3
Experiment: as above
Experimental: as §1

Binder	SPOT peptide array binding signal intensity
B1	5.75

Target: SpAbp1-D1
Experiment: as above
Experimental: as §1

Binder	SPOT peptide array binding signal intensity
B1	198

Target: SpBbc1
Experiment: as above
Experimental: as §1

Binder	SPOT peptide array binding signal intensity
B1	0.5

Target: SpBzz1-D1
Experiment: as above
Experimental: as §1

Binder	SPOT peptide array binding signal intensity
B1	315

Target: SpBzz1-D2
Experiment: as above
Experimental: as §1

Binder	SPOT peptide array binding signal intensity
B1	≤ 0

Target: SpCyk3
Experiment: as above
Experimental: as §1

Binder	SPOT peptide array binding signal intensity
B1	10

Target: SpHof1
Experiment: as above
Experimental: as §1

Binder	SPOT peptide array binding signal intensity
B1	252

Target: SpHof1-2
Experiment: as above
Experimental: as §1

Binder	SPOT peptide array binding signal intensity
B1	24.2

Target: SpHof1-3
Experiment: as above
Experimental: as §1

Binder	SPOT peptide array binding signal intensity
B1	441

Target: SpHse1
Experiment: as above
Experimental: as §1

Binder	SPOT peptide array binding signal intensity
B1	1330

Target: SpLsb1
Experiment: as above
Experimental: as §1

Binder	SPOT peptide array binding signal intensity
B1	1.25

Target: SpLsb4
Experiment: as above
Experimental: as §1

Binder	SPOT peptide array binding signal intensity
B1	20

Target: SpMyo1
Experiment: as above
Experimental: as §1

Binder	SPOT peptide array binding signal intensity
B1	6.5

Target: SpNbp2
Experiment: as above
Experimental: as §1

Binder	SPOT peptide array binding signal intensity
B1	76

Target: SpPex13
Experiment: as above
Experimental: as §1

Binder	SPOT peptide array binding signal intensity
B1	16

Target: SpRvs167
Experiment: as above
Experimental: as §1

Binder	SPOT peptide array binding signal intensity
B1	13.7

Target: SpSla1-D1-D2
Experiment: as above
Experimental: as §1

Binder	SPOT peptide array binding signal intensity
B1	≤ 0

Target: SpSla1-D3
Experiment: as above
Experimental: as §1

Binder	SPOT peptide array binding signal intensity
B1	6
